Shiga toxin inh = blocks Shiga toxin action in Vero cells; Vero cells, Shiga toxin protein synthesis inhibition reporter; inhibition, % at 38.7 µM; 290,000 compounds, 9.2% hits; AID 2315; in the data active = inhibition mostly above about 28%, no sharp cut-off; inactive = mostly below about 43%; also: 0% is about no effect
Lassa entry inh = blocks Lassa virus binding to or entry into cells. Lassa virus pseudotype entry inhibition, cell reporter. Potency, µM (series often up to 37.9 µM), inactives show top-dose activity change, negative = inhibition, most hits filed as inhibitors. 300,000 compounds, 1.2% hits; calls by dose curve; tested in HEK293 cells; also: potency is read from the fitted curve at half-maximal effect; % is scaled to controls: 0 for no effect and ±100 for the full control effect; nearly all actives have a fitted effect of over 50% in size
Cycloheximide cs = counter-screen hit for Shiga toxin inhibitors, cycloheximide | cell reporter, cycloheximide protein synthesis inhibition counterscreen | max response, % | 300,000 compounds, 12% hits; in the data active = max response mostly above about 13%, no sharp cut-off; inactive = mostly below about 14%; also: read at 38.3 µM for the half of the compounds with a filed dose; 0% is about no effect
MARV entry inh = inhibitors of Marburg virus binding or cell entry. 300,000 compounds, 1.8% hits. Potency, µM (series often up to 37.8 µM), for inactives: at the highest dose activity change, negative = inhibition, actives largely listed as inhibitors. Marburg virus pseudotyped entry inhibition, cell reporter; calls by dose curve; tested in HEK293 cells; also: potency is read from the fitted curve at half-maximal effect; % is scaled to controls: 0 for no effect and ±100 for the full control effect
AMA1-RON2 inh = disrupts binding of P. falciparum AMA1 to RON2; AlphaScreen AMA1-biotinylated RON2 peptide binding; Potency, µM (series often up to 58.2 µM), without a hit: at the top dose activity change, negative = inhibition, most hits filed as inhibitors; 360,000 compounds, 0.2% hits; active = well fitted inhibition curve with a large enough effect; inconclusive = small, poorly fitted or top-dose-only effect; inactive = no such curve, though single readings can be large or run the other way;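 also: potency is read from the fitted curve at half-maximal effect; 0% = vehicle wells and -100% = peptide control; nearly all actives have a fitted effect of over 45% in size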
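AMA1 (3D7) with his tag at 25 nM final met compounds first, then biotinylated RON2 peptide at 25 nM; detection used donor plus acceptor beads, 10 µg/mL apiece, read by AlphaScreen after 30 min at room temperature.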
An asterisk follows results filed as active; u = inconclusive; x = no result given; [ ] = dose if it differs, or a comment. The entries come from a sample that favours hits as a whole.

SMILES	Shiga toxin inh	Lassa entry inh	Cycloheximide cs	MARV entry inh	AMA1-RON2 inh
CC(=O)Nc1ccc(C(=O)OCc2ccccc2Cl)cc1	64*	x	42*	x	-14%
CCN(CCCCO)c1nc(C)nc2c1c(C)c(C)n2-c1c(C)cc(C)cc1C	-10	x	-8	x	x
CCCCSc1nc(C)c(C(C)=O)cc1C#N	79*	19%	32*	5%	34%
O=C(NCc1ccccc1)c1csc2c1CCCCC2	46	-2%	22	u	-7%
CCc1ccc(/C=N/N2CCN(c3ccccn3)CC2)cc1	68*	x	37*	x	-18%
Cc1cccc(C(=O)NCC(=O)OCCOc2ccccc2Cl)c1	x	6%	x	36%	0%
Cc1nn2c(NCCCN(C)C)c3c(nc2c1-c1ccccc1)CCCC3	-3	u	-2	7.1µM*	-16%
CNC(=O)c1ccc(-c2cc(C(F)(F)F)nn2C)s1	63*	x	38*	x	-7%
CCCNC(=O)C1CC(=O)N(c2ccc(OCc3ccc(Cl)cc3)cc2)C1 (centres undefined)	x	u	27*	u	5%
Cn1ncnc1SCc1cn2cccnc2n1	-31	u	-2	-5%[46.1 µM]	-17%
Cc1cccc(NC(=O)c2ccc3c(c2)OCCO3)n1	50*	u	45*	u	0%
COc1cccc(Cn2c(=O)oc3ccccc32)c1	45*	u	41*	u	10%
NC(=O)c1ccsc1NC(=O)CSc1nnc(Nc2ccccc2)s1	-1	u	14	u	29%
CCN1CCN(C(=O)/C=C/c2c(F)cccc2Cl)CC1	15*	-2%	10	u	13%
CCc1nnc(NC(=O)CSc2nccn2Cc2ccc(Cl)cc2)s1	x	-17%[46.1 µM]	x	x	x
O=C(c1ccc(-c2ccccc2)cc1)N1CCCC1	53	-15%	14	10%	14%
CC(C)(C)c1cc(-c2ccccc2)n[nH]1	34	x	15*	x	-9%
O=C(N/N=C/C1CC=CCC1)c1cc2ccccc2cc1O (centres undefined)	39	10%	13*	-27%	45%
CCOC(=O)CNC(=O)CSc1nc(-c2ccc(C)cc2)ns1	48*	u	24	u	0%
COc1ccc(-c2ccc3c(c2)S(=O)(=O)c2cccc(C(=O)N4CCN(C5CCCCC5)CC4)c2C3=O)cc1OC	x	x	x	x	-21%
O=C(N/N=C/C(Br)=C\c1ccccc1)c1cccs1	79*	u	74*	u	-6%
COc1ccc(/C=C/c2ccc3c(Br)ccc(O)c3n2)cc1	94*	-24%[46.1 µM]	39*	u	77%
COc1ccc(NC(=O)c2cccc(N3C(=O)NC4CC3(C)Oc3ccccc34)c2)cc1 (centres undefined)	-20	-15%	-4	-21%	2%
CN(Cc1ccc(N(C)C)cc1)C(=O)c1cc2ccccc2o1	68*	u	28*	-12%[46.1 µM]	14µM*
COC(=O)CNc1c(-c2ccccn2)nc2ccc(Br)cn12	49*	6%	36*	29%	22%
SMILES	Shiga toxin inh	Lassa entry inh	Cycloheximide cs	MARV entry inh	AMA1-RON2 inh
Cc1ccc(N2C(=O)CS(=O)C(c3ccccc3)C2=O)cc1C (centres undefined)	65*	-2%	28*	u	-3%
CCOc1ccc(CNC(=O)CCn2nc(C)c3c(C)n(-c4ccccc4)nc3c2=O)cc1	x	13%[46.1 µM]	x	x	x
Cc1c(C(=O)Nc2ccncc2)oc2ccccc12	52	-1%	35*	-4%	-3%
COc1cc(C(=O)OCc2cc(=O)n3nc(C4CCCCC4)sc3n2)cc(OC)c1OC	x	18%[46.1 µM]	x	x	x
COCc1cc(C)nc(SCC(=O)Nc2nc(C)cs2)c1C#N	49	u	24*	u	11%
Cc1cccc(NC(=O)c2cc(Cl)nc3ccccc23)n1	-4	1%	9	u	-17%
COc1ccc2c(Cl)c(C(N)=O)sc2c1	10	6%	20*	30%	6%
C[C@@H](NC(=O)[C@@H]1Cc2ccccc2CN1)C(=O)Nc1ccc2c(c1)OCCO2	67*	x	27*	x	18%
O=C(O)c1ccc(CSc2nc3ccc(NC(=O)c4ccccc4C(=O)O)cc3s2)cc1	27	14%	13	1%[46.1 µM]	-11%
Cn1ncc([N+](=O)[O-])c1C(=O)Nc1ccc(Cl)cc1	-3	x	-4	x	3%
Cc1ccccc1-c1cn(-c2ccccc2)c(=S)[nH]1	6	-28%	-4	-14%[46.1 µM]	40%
CN(C)S(=O)(=O)Oc1cccc(C(=O)Nc2cccc(Cl)c2)c1	67*	u	38*	-24%	5%
CC(=O)Nc1cccc(-c2cc(N3CCN(CCO)CC3)n3nccc3n2)c1	x	x	x	x	-2%
CC1CCCC(C)N1C(=O)CN1C(=O)NC2(CCCCCC2)C1=O (centres undefined)	x	x	x	x	3%
COc1cccc(NC(=O)CCC(=O)N2CC(C)Oc3ccc(C)cc32)c1 (centres undefined)	1	x	-1	x	6%
CS(=O)(=O)NNC(=O)Cn1nnc(-c2ccc(OCc3ccccc3Cl)cc2)n1	x	x	x	x	15%
COc1ccc(OC)c(NC(=O)COCc2cc(-c3ccco3)on2)c1	x	15%[46.1 µM]	x	x	x
CC(C)(C)c1cc(C(=O)NCc2cc(F)cc3c2OCOC3)n(Cc2ccccc2)n1	83*	u	53*	u	5%
O=C(CCC(=O)OCC(F)(F)C(F)F)Nc1ccccc1F	24	x	8	23%[46.1 µM]	12%
Cc1cc(Nc2ccc(C)c(Cl)c2)nc(N2CCOCC2)n1	13	u	7.5*	u	-10%
COCCOC(=O)N/C=C\c1nc2ccccc2c(=O)[nH]1	22	u	-3	u	-14%
COC(=O)Nc1nncs1	-2	x	1	x	3%
CCCCCCN(CCCCCC)C(=O)Cc1c(-c2ccc(F)cc2)[nH]c2ccccc12	x	9.2µM*	x	9.2µM*	4%
Cc1ccc(C)c(N2CCN(c3cnn(-c4nc5ccccc5s4)c(=O)c3Cl)CC2)c1	138*	-1%	64*	u	6%[11.6 µM]
COc1ccc(Cc2noc(-c3ccc(C)cc3)n2)cc1	72*	-15%	29*	3%	22%
SMILES	Shiga toxin inh	Lassa entry inh	Cycloheximide cs	MARV entry inh	AMA1-RON2 inh
O=C(N/N=C1/CC2C=CCC12)c1ccco1 (centres undefined)	81*	u	72*	u	45%
O=C(NC1CCCCC1)c1nc(C2CCNCC2)oc1-c1ccccc1	x	x	x	x	-1%
COCCNC(=O)C1(C)CCN(C(=O)/C=C/c2ccccc2)C1 (centres undefined)	x	x	x	x	-1%
O=C(CCCC(=O)N1CCCC1)N1CCCC1	27*	13%	19	u	16%
N/C(=N\OC(=O)c1ccc(Cl)c([N+](=O)[O-])c1)c1ccccc1	-2	x	0	x	-6%
COc1ccc(-c2nc3sc(CCNC(=O)C(=O)Nc4ccc(C)c(C)c4)c(C)n3n2)cc1	x	-5%[46.1 µM]	x	x	x
CCc1ccc(/C(C)=N/NC(=O)c2ccc(-n3cnnn3)cc2)cc1	x	x	x	x	27%
CCC(CC)C(=O)Nc1nnc(-c2cccs2)s1	57	5%	21*	9%[46.1 µM]	-2%
CC(=O)NC(Cc1c[nH]c2ccccc12)C(=O)Nc1ccc2c(c1)OCO2 (centres undefined)	38*	19%	9	u	4%

Bioassay records as filed in PubChem BioAssay.
